Reference: the OligoGym collection

Molecular target: HDHD2
Assay: pooled miR-30 sensor sort-seq; sequence = guide strand
Conditions: shRNA

Sequence | sensor-assay potency score (higher = more potent)
TTGCTATCAGAGGTGCTCCATC | -0.808
TTTCTTCATCTGATGCTCGATA | -0.755
TTCCTTTGAAATCAGGTAGTGC | -0.746
TAAACTTCTGGCTGCAGTCAGA | -0.973
TTCCGCTCTAGTAAACTTCTGG | 0.0507
TAACCTTTTAAGAGCTTCCTGT | -0.227
TTTGAAATCAGGTAGTGCCCGA | -0.154
TTTCTCAACCTTTCTAACAGGT | 0.329

Molecular target: HEATR8
Assay: as above
Conditions: shRNA

Sequence | sensor-assay potency score (higher = more potent)
TTCAACACAGAGACATTGGTGT | 0.958
TTCAGGTTCAGCTTGGAGGTGT | 0.381
TTGGCGGTCTTCTCAGACCTGC | -0.945
TACCACTCCAGCACCGAGCTGA | -0.0285
TTGAACTTGTGCTCCAGGTGGT | 0.565
AACATGACTGAGCACTTCCGGA | -0.961
TTGGTCTCTTCCTTATCTCTGG | -0.426
TAACACACCCATGAGTTCCCGT | -0.71
TTCACCACTTTCACCACCCAGC | -0.301
TTGAGTGATGGTCACGCTCAAA | -1.7
TTCTTTATCATGGTCTTCTTTT | -1.04
TAACAGGGTCTTCACACACTTC | -1.46

Molecular target: HECTD1
Assay: as above
Conditions: shRNA

Sequence | sensor-assay potency score (higher = more potent)
TAGCACATAATCATCATCCCAT | 0.659
TGCATCAGTAGCATCAACCTTG | 0.0486
TTGACTACAATCTTGTTTCATA | -0.725
TTGCGTACAACCGTGAGCCTGG | 0.726
TTAACTTTCGAATTAACGCAAC | -1.04
TAAGTCCTCATCATCATCGAGC | -0.93
TAGAGTTGAACAACCAGTGGTA | 0.312
TCGAATACAATCTATAAGCTGC | 0.194
TAAGAGGTCGTTGTGAAGCTGC | -0.0408
TTAATTGTTCACACCAGTCTGG | -0.677
TTTACTTCGAATACAATCTATA | -1.13

Molecular target: HEPH
Assay: as above
Conditions: shRNA

Sequence | sensor-assay potency score (higher = more potent)
AATGTAACCATAACTGTCCTTC | -0.181
TAGTAGATTCTAGCACTCCATG | -1.17
TAGATGGTCTTCTTGTAGGTTC | -0.407
TATCCTCTGAAAGCAGTCGGAA | -1.21
TTTCTGTGCACACATGTTCAGC | -0.645
TGATATAGTAGATTCTTGCAGC | -0.0504
TAGCTTTCTCTGTCGATGTTGG | -0.344
TTGTCAGACTTTAAGAAGCTGG | -0.791
TTGCGTCGTAGCTTTCTCTGTC | 0.593
